The record followed here is PubChem BioAssay (NCATS).

Inconclusive results are not listed. Where a call stands in place of a potency, no number is given. Activity calls are given as the source filed them. Calls come from the whole dose curve; as a rule, active = well fitted inhibition curve with a large enough effect; inconclusive = small, poorly fitted or top-dose-only effect; inactive = no such curve, though single readings can be large or run the other way.
Potency is the fitted concentration of half-maximal effect.

This assay can be described thus: S16 Schwann cell PMP22 intronic element firefly luciferase assay (AID 624032). Note: nearly all actives have a fitted effect of over 30% in size. The conditions noted are these: S16 rat Schwann cells, PMP22 element FLuc, 24 h; series mostly up to 57.5 µM. The text has this:
Charcot-Marie-Tooth-Association [CMTA]
National Center for Advancing Translational Sciences [NCATS]
Charcot-Marie-Tooth (CMT) disease was first characterized by Jean-Martin Charcot and Pierre Marie in France and, independently, by Howard Henry Tooth in England in 1886. CMT is one of the most common inherited neurological diseases, affecting approximately 1 in 2,500 Americans. […] The most prevalent type of CMT is known as CMT1A and caused by a duplication of the PMP22 gene which leads to over-expression of this protein. PMP22 is a glycosylated intrinsic membrane protein accounting for 2-5% of the myelin protein content, and its over-expression results in demyelination and subsequently axonal loss.
A pair of cellular transcription-based assays was developed in the S16 rat Schwann cell lines (Hai, M., et al., 2002) stably transfected with orthogonal reporters - firefly luciferase (Fluc) and beta-lactamase (beta-Lac) - whose expression is driven by an intronic regulatory element of the PMP22 gene (Jones, E.A., et al., 2011) to recapitulate endogenous expression of PMP22. The current assay employs Fluc to report on PMP22 expression. A comprehensive library of approved drugs, the NCGC Pharmaceutical Collection (Huang, R., et al., 2011), was screened in the cross-validating platform of the orthogonal reporter assays to identify drug modulators inhibitory towards PMP22 expression.
A set of counter-screens was devised to address non-specific activity of the library. An ATP-dependent CellTiter-Glo assay (developed by Promega Corp) was utilized to control cell viability. In addition, biochemical Fluc enzyme assay was performed to assess direct inhibition of the Fluc enzymatic activity.
Hai, M., Muja, N., DeVries, G.H., Quarles, R.H. and Patel, P.I. Comparative analysis of Schwann cell lines as model systems for myelin gene transcription studies. J Neurosci Res, 2002. 69(4): pp 497-508
Huang, R., Southall, N., Wang, Y., Yasgar A., Shinn P., Jadhav, A. , Nguyen, D.-T. and Austin, C.P., The NCGC pharmaceutical collection: a comprehensive resource of clinically approved drugs enabling repurposing and chemical genomics. Sci Transl Med, 2011. 3(80): p. 80ps16.
S16 Schwann cell PMP22 intronic element firefly luciferase assay
The FLuc-expressing S16 cells were seeded in white solid 1536-well plates at between 500-750 cells/4uL in DMEM medium containing 10% FBS, w/o phenol red. After overnight incubation at 37 degree Celsius/5% C02, 23 nL of compounds or DMSO were delivered to each well using a pin tool, followed by 24h-incubation at 37 degree Celsius/5% C02. Then 4 uL ONE-Glo luminescent substrate mix (Promega) was added to each well. Luminescence was measured on a ViewLux plate reader (Perkin Elmer). The % activity was determined by normalizing to the average readings of PTC124 (a positive control) - treated cells relative to DMSO-treated cells (0% Activity). The concentration-effect curves were then classified based on curve quality (r2), response magnitude and degree of measured activity.
Take `NCCCNCCSP(=O)(O)O`: the Potency result was “inactive”.
With `Nc1nc(N)c2nc(-c3ccccc3)c(N)nc2n1` the entry was “inactive”; with `CN1CCN(CC(=O)N2c3ccccc3C(=O)Nc3cccnc32)CC1`, “inactive”.
With `CN(C)C(=O)Oc1ccc[n+](C)c1` the entry was “inactive”.
The value for `C#CCN(C)CCCOc1ccc(Cl)cc1Cl` was “inactive”; that for `CCn1cc(C(=O)O)c(=O)c2cc3c(cc21)OCO3` was “inactive”.
As to `CCCCNc1ccc(C(=O)OCCN(C)C)cc1`, the Potency result was “inactive”.
With `CN1CCN(C2=Nc3ccccc3Oc3ccc(Cl)cc32)CC1` the entry was “inactive”; with `C[C@H](CS)C(=O)N1CCC[C@H]1C(=O)O`, “inactive”; with `CCN(CC)CC(=O)Nc1c(C)cccc1C`, “inactive”.
With `OCCN1CCN(CCCN2c3ccccc3C=Cc3ccccc32)CC1` the figure was 36.1 µM (active).
With `NC/C=C/C(=O)O`, the Potency entry was “inactive”.
The value for `O=C(CCCN1CCC(O)(c2cccc(C(F)(F)F)c2)CC1)c1ccc(F)cc1` was “inactive”; that for `C[N+](C)(C)CCOC(=O)CCC(=O)OCC[N+](C)(C)C` was “inactive”.
With `Cc1nc2ccccn2c(=O)c1CCN1CCC(C(=O)c2ccc(F)cc2)CC1` the entry was “inactive”; with `COc1ccc([C@@H]2Sc3ccccc3N(CCN(C)C)C(=O)[C@@H]2OC(C)=O)cc1`, “inactive”.
With `CN(C)CCOC(=O)COc1ccc(Cl)cc1` the entry was “inactive”; with `OC(CCN1CCCCC1)(c1ccccc1)C1CCCCC1` (stereo not given), “inactive”; with `NC(=Nc1ccccc1)Nc1ccccc1`, “inactive”.
With `Cc1ccc(S(=O)(=O)NC(=O)NN2CCCCCC2)cc1`, the Potency entry was “inactive”.
The value for `O=C(O)CN(CCOCCOCCN(CC(=O)O)CC(=O)O)CC(=O)O` was “inactive”; that for `CC(C)[N+](C)(CCOC(=O)C1c2ccccc2Oc2ccccc21)C(C)C` was “inactive”; that for `c1cc(CN2CCCCC2)cc(OCCCNc2nc3ccccc3s2)c1` was “inactive”.
With `CCn1nc(C(=O)O)c(=O)c2cc3c(cc21)OCO3` the entry was “inactive”; with `COc1ccc(CN(CCN(C)C)c2ccccn2)cc1`, “inactive”.
The value for `O=c1[nH]c(=O)n([C@H]2C[C@H](O)[C@@H](CO)O2)cc1Br` was 4.05 µM (active); that for `Nc1c2c(nc3ccccc13)CCCC2O` (stereo not given) was “inactive”.
Turning to `O=C1NCN(c2ccccc2)C12CCN(CCCC(c1ccc(F)cc1)c1ccc(F)cc1)CC2`, the Potency is 25.6 µM (active).
With `CCCCOCCOCCOCc1cc2c(cc1CCC)OCO2` the entry was “inactive”; with `NC(N)=N/N=C/c1c(Cl)cccc1Cl`, “inactive”.
With `CCCC(C(=O)OCCN(CC)CC)(c1ccccc1)c1ccccc1` the entry was “inactive”.
The value for `CC(=O)Oc1cc(C(C)C)c(OCCN(C)C)cc1C` was “inactive”.
In the case of `CC(=O)[C@]1(O)Cc2c(O)c3c(c(O)c2[C@@H](O[C@H]2C[C@H](N)[C@H](O)[C@H](C)O2)C1)C(=O)c1ccccc1C3=O`, the Potency result is “inactive”.
Regarding `C[n+]1cc2c3c(ccc2c2ccc4cc5c(cc4c21)OCO5)OCO3`, the Potency is 8.09 µM (active).
With `CN/C(=C\[N+](=O)[O-])NCCSCc1ccc(CN(C)C)o1`, the Potency entry was “inactive”.
The value for `COc1ccc(CCN(C)CCCC(C#N)(c2cc(OC)c(OC)c(OC)c2)C(C)C)cc1OC` (stereo not given) was “inactive”; that for `NC(N)=NC(=O)Cc1c(Cl)cccc1Cl` was “inactive”; that for `Cc1ccc(=O)n(-c2ccccc2)c1` was “inactive”.
The value for `Cc1nnc(SCC2=C(C(=O)O)N3C(=O)[C@@H](NC(=O)Cn4cnnn4)[C@H]3SC2)s1` was “inactive”; that for `COC(=O)[C@@H](N)Cc1ccc(O)c(O)c1` was “inactive”.
